Bioassay records from PubChem BioAssay.
Rows were chosen to be rich in hits. Some 5.4% of all compounds tested hit in one or more screens of this group.
HSF1 inhib: HSF1 inhibitors in luciferase reporter cells, primary screen, cell-based, NIH3T3, luminescence. AID 2098, 2009. activity change, negative = inhibition, % at 7.5 µM (by protocol). NIH3T3-HGL HSE-luciferase, MG132-induced, luminescence 8 h; stronger effect = lower value. 0.77% of 300,000 active;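 active = more than half of replicate wells show activity change below -50%, luminescence cut by over half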;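 note: luciferase reports HSF-1 transcriptional activity via heat shock element; 0% = median of DMSO wells and -100% = zero luminescence signal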
FXN GAA850 act: FXN promoter activators, primary screen, cell-based, luciferase luminescence, HEK293 lucGAA850. HEK293 lucGAA850 FXN promoter luciferase reporter, 24 h; percent of 10 µM SAHA response. activation, % at 6 µM. 0.56% of 360,000 active. AID 540364, 2011;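 active = activation above the average of all compounds screened plus 3 SD, cutoff fixed separately per campaign, cut at about 7.5% in these data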;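 note: 0% = DMSO wells and 100% = 10 µM SAHA wells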
AHR activator: AHR activators, primary screen, cell-based, luminescence, luciferase reporter, human; AHR-responsive luciferase reporter cells; activation, % at 5 µM; 2.5% of 320,000 active; AID 2796, 2010; in the data active = activation above about 47%;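 note: 0% = vehicle wells and 100% = reference agonist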
Target sequence (P35869 whole entry, looked up): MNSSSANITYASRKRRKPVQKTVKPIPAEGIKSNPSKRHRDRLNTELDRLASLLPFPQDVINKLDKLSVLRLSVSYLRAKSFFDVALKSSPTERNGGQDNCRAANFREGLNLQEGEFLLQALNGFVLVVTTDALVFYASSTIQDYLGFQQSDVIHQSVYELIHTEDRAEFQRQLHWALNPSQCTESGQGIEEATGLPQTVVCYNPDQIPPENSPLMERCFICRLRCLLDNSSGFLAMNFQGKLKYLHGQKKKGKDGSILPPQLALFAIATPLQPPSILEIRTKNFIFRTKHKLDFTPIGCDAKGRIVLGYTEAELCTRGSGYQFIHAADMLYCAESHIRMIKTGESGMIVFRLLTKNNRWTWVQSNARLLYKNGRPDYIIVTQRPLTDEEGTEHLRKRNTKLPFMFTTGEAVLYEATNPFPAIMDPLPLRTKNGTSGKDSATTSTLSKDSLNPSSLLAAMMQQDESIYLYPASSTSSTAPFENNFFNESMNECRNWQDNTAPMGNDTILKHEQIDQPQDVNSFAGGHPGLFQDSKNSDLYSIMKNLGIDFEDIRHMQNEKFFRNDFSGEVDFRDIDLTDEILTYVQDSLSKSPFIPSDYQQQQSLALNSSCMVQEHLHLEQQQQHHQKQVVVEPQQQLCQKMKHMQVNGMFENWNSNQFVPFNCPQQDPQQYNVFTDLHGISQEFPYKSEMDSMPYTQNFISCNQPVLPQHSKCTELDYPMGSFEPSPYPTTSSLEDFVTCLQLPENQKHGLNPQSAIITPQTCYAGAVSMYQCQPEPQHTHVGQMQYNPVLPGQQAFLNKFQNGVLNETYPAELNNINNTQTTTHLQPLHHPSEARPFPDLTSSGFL
NR0B1 inh: DAX1 (NR0B1) inhibitors, primary screen, cell-based, HEK293, Gal4-DAX1, luciferase luminescence; Nuclear receptor subfamily 0 group B member 1 (Homo sapiens), P51843; HEK293 Gal4-DAX1 luciferase reporter; inhibition, % at 6.75 µM; 0.99% of 340,000 active; AID 504766, 2011;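 active = inhibition above the mean over all tested compounds plus 3 SD, cut at about 4.2% in these data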;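 note: 0% = DAX1-transfected cells with DMSO and 100% = empty-vector control cells with DMSO; inhibition shows as a rise in luminescence from relieved DAX1 repression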
HSF-1 act: HSF-1 activators, primary screen, NIH3T3-HGL cells, MG132 stress, luminescence, single point | NIH3T3-HGL HSF-1 luciferase reporter, 8 h; 100% = twice DMSO control signal | activation, % at 9 µM | 1.7% of 300,000 active;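 active = mean replicate activation of at least 50% with a set share of replicates each reaching 50%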;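 note: 0% = median of the neutral control wells and 100% = twice that signal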
* hit, by the source's call; u = inconclusive; x = no result given.

SMILES	HSF1 inhib	FXN GAA850 act	AHR activator	NR0B1 inh	HSF-1 act
Cc1ccc(C(=O)c2oc3nc(C)cc(C)c3c2N)cc1	-6.9	2.0	94.9*	-0.2	1.9
Cc1ccccc1-c1ccc2c(c1)O[C@H](CN(C)C(=O)C1CC1)[C@@H](C)CN([C@@H](C)CO)S2(=O)=O	x	-1.8	x	0.8	x
COc1ccc(-c2nc(-n3c(C)c(C(C)=O)c(C(C)=O)c3C)sc2C)cc1OC	-2.5	-0.5	7.7	2.7	-1.3
Cc1c(/C=N/Nc2ccc(C(=O)O)cc2)c2ccccc2n1C	-65.3*	6.8	8.1	-2.3	-64.7
O=C(Nc1ccc2cn[nH]c2c1)c1ccccc1F	26.3	4.3	105.5*	1.5	39.7
CCOC(=O)/C(C#N)=C/c1cc(C)n(-c2ccccc2)c1C	-70.1*	-9.8	2.7	2.4	-73.6
COc1ccc(NC(=O)c2cc([N+](=O)[O-])ccc2O)cc1	-73.5*	-13.9	-7.3	-8.0	-68.9
CC(C)c1ccc(C2=C(O)c3ccccc3C(=O)C2=O)cc1	6.5	2.3	54.2*	-1.0	6.1
O=C(N/N=C/c1ccc2ccccc2c1)c1ccc(COc2ccc3c(c2)CCC3)o1	-0.4	1.8	47.2*	0.5	2.0
O=C(/C=C/c1ccc(Cl)cc1Cl)N(Cc1ccccc1)C1CCS(=O)(=O)C1 (centres undefined)	19.8	x	3.2	-0.8	52.2*
Cn1nnnc1Sc1ncnc2scc(-c3cccs3)c12	x	x	8.3	-4.2	x
COc1cccc(NC(=O)C(=O)NCC2CCCN2S(=O)(=O)c2ccccc2)c1 (centres undefined)	32.5	4.3	7.3	-1.1	56.4*
Cc1ccc(/C=N/N2CCN(c3ccccn3)CC2)o1	6.4	4.5	-2.1	4.7*	33.3
Cc1cc(/C=N/NC(N)=S)c(C)n1-c1ccc(Br)cc1	-5.2	-2.4	28.8	1.2	-19.6
O=C(NC(NC(=S)Nc1ccc(Cl)c(Cl)c1)C(Cl)(Cl)Cl)c1ccco1 (centres undefined)	-0.3	-0.8	3.6	-0.4	2.5
Cc1ccccc1Cn1nc(C)c(NC(=O)C2c3ccccc3Oc3ccccc32)c1C	53.4	-0.8	-1.5	3.0	69.8*
CCn1nc(NC(=O)CC(C)C)c2cc3cccc(C)c3nc21	-4.6	0.3	8.1	0.5	-14.2
CCCC(C)NNC(=O)c1cc2ccccc2[nH]1 (centres undefined)	7.2	-0.1	18.4	2.0	-6.0
COc1ccc(NC(=O)c2cccc(OC(F)F)c2)cc1Cl	15.6	4.2	49.4*	-0.9	27.6
COc1ccc(N(/N=C2\Sc3ccccc3C2=O)C(C)=O)cc1	26.3	6.1	x	2.7	60.4*
Cc1nc(NC(=O)CN2CC(C)OC(C)C2)sc1C(=O)N(C)C (centres undefined)	-7.1	2.1	-2.2	-0.2	-8.2
CC(NC(=O)Cn1cc(Br)c([N+](=O)[O-])n1)c1ccccc1 (centres undefined)	-1.6	0.7	4.4	4.3*	9.5
C=C1SC(=Nc2ccccc2Cl)N(C(=O)c2sc3ccccc3c2Cl)C1(C)C	5.8	6.7	34.4	0.1	56.6*
CCn1c(CSCc2ccc(Cl)cc2)nnc1SCC(=O)Nc1cccc(C(=O)O)c1	x	0.8	0.7	1.1	x
FCCCOc1ccc(-c2ccnc3ncnn23)cc1	9.6	1.0	-1.8	5.2*	-0.9
SMILES	HSF1 inhib	FXN GAA850 act	AHR activator	NR0B1 inh	HSF-1 act
Cc1ccc2nc(/C(C#N)=C/c3ccc(-c4ccccc4C(=O)O)o3)[nH]c2c1	-1.3	-0.8	30.4	0.6	-17.7
Cc1ccc(NC(=O)C2CCCN(c3ncccn3)C2)cc1C (centres undefined)	16.5	2.3	8.0	0.9	35.7
CC(=O)n1cc([C@@H]2C=C(C(=O)NCc3ccccc3)O[C@H](OCc3ccc(CO)cc3)C2)c2ccccc21	-0.1	-5.0	66.3*	-1.5	-16.7
CC1CCc2c(sc3ncnc(NCc4cccnc4)c23)C1 (centres undefined)	18.2	2.9	34.0	-0.6	11.4
CCOc1nc(Nc2ccc(OC)cc2)nc(N2CCOCC2)n1	-7.4	-1.9	23.6	0.2	-3.3
Cc1ccc(NC(=S)NCc2cccnc2)cc1	-1.5	-2.1	0.0	-0.8	-14.6
COc1ccc2c(c1OC)C(=O)N(c1ccc(C)cc1)C2	-0.6	1.1	-0.3	6.2*	-20.3
COCc1cc(C)nc(OCC(=O)N/N=C/c2ccc(OC)c(OC)c2)c1C#N	-0.5	3.9	63.1*	-2.0	1.8
CCOC(=O)c1cc(NC(=O)N2CCCCC2)c(C)nc1C	2.7	-1.0	1.3	0.2	-15.2
Cc1ccc(-c2csc3ncnc(Nc4ccc(N5CCOCC5)cc4)c23)cc1	-0.4	6.8	78.1*	-0.4	7.2
C/C=C(\C)C(=O)O[C@H](c1cc2ccc(=O)oc2cc1OC)[C@@H](O)C(C)(C)O	x	1.3	-1.2	-1.2	x
Cc1cccc2[nH]c(CN(C)C(=O)CC3C(=O)NCCN3CC(C)(C)C)nc12 (centres undefined)	-1.6	0.3	1.8	0.5	1.5
CN1CCN(S(=O)(=O)c2ccc(Cl)cc2)CC1	-0.3	0.6	7.1	0.7	-0.3
O=C(NCCCc1ccc(F)cc1)C1CCC(=O)N(CC2CCCCC2)C1 (centres undefined)	5.2	-0.1	-0.5	-0.4	-15.9
Cc1ccc(S(=O)(=O)CCC(=O)Nc2ccc(Br)cc2)cc1	-66.9*	1.1	3.8	-0.3	-72.7
CC(C)c1nnc(SCc2ccc(CSc3nnc(C(C)C)n3N)cc2)n1N	25.6	1.9	4.8	-0.8	80.2*
O=C(/C=C/c1ccccc1[N+](=O)[O-])Nc1ccccc1	14.8	4.6	6.6	6.7*	u
CCOC(=O)N1CCN(C(=O)c2oc3ccc(S(=O)(=O)N(CC)CC)cc3c2C)CC1	2.6	-1.0	0.1	-0.4	-5.3
O=C(CC12CC3CC(CC(Br)(C3)C1)C2)Nc1nncs1	6.1	0.5	-2.2	-0.8	8.9
Cc1ccc(C(=O)Nc2ccccc2[N+](=O)[O-])cc1S(=O)(=O)N1CCOCC1	16.6	0.3	1.9	-0.4	28.9
COc1cc2c(cc1OC)CN(Cc1cc(=O)oc3c(C)c(C)ccc13)CC2	12.6	0.1	22.4	-0.9	58.0*
Cc1ccc(S(=O)(=O)N2CCN(C(=O)c3cccc(F)c3)CC2)cc1	-53.5*	0.8	-0.5	-0.4	-62.6
CCOC(=O)c1c(-c2ccc(C)o2)csc1NC(=S)NC(=O)N(C)C	42.1	0.9	57.4*	2.2	55.6*
N#CCN(C(=O)COC(=O)CCCNC(=O)c1ccc(Cl)cc1)c1ccccc1	x	1.0	-0.4	-0.7	x
CC(=O)NCCc1ccc(S(=O)(=O)Nc2ccc3c(c2)OCCO3)cc1	-21.5	-3.1	-1.4	0.5	-26.9
COC(=O)c1[nH]c2ccccc2c1NC(=O)/C=C/c1ccc2c(c1)OCO2	23.9	0.8	5.9	-0.8	78.2*
O=[N+]([O-])c1ccc2nc(-c3ccncc3)[nH]c2c1	-3.9	2.4	22.1	2.8	5.3
Cc1ccnc(N2CCCC(C(=O)NCc3cccs3)C2)n1 (centres undefined)	-65.7*	0.0	2.6	-1.2	-72.3
